Test results: PubChem BioAssay AID588342 (National Center for Advancing Translational Sciences (NCATS), 2011)
About 25,000 (6.9%) of roughly 360,000 compounds were called active. Entries that show only a call come without a potency. Roughly 9% stayed inconclusive and do not appear here. This is one part of a sample in which actives are shown more often than they occur. The call rests on the fitted dose curve; in most records, active means well fitted inhibition curve with a large enough effect; inconclusive means small, poorly fitted or top-dose-only effect; inactive means flat fitted curve, though single readings scatter.
Further: nearly all actives have a fitted effect of over 55% in size.
Potency means the concentration at half of the fitted maximal effect.

The compounds below were run against Luciferin 4-monooxygenase (Photinus pyralis) (UniProt P08659) (assay: qHTS profiling assay for firefly luciferase inhibitor/activator using purifed enzyme and Km concentrations of substrates (counterscreen for miR-21 project)). Conditions: purified FLuc, luminescence inhibition; series mostly up to 57.5 µM.
Chain of Luciferin 4-monooxygenase (Photinus pyralis) (P08659 whole entry, looked up): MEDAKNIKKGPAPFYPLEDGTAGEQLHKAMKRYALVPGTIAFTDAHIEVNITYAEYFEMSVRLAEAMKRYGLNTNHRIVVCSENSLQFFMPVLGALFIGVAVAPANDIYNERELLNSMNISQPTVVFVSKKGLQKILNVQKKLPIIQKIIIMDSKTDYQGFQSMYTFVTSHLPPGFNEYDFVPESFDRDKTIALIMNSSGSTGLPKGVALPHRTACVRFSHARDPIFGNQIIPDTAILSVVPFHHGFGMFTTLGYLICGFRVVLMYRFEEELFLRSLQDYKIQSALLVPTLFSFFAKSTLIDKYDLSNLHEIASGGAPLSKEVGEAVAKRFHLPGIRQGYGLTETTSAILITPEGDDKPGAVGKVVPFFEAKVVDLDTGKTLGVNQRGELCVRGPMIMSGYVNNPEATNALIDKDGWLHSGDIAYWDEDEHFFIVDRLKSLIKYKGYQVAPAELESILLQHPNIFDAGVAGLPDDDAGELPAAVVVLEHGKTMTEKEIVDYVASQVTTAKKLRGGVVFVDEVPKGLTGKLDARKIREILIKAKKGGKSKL
How it was run: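 Purified P. pyralis luciferase (10nM final) with 10uM D-luciferin and 10uM ATP (Km levels) in 50mM Tris acetate pH 7.5, 10mM Mg acetate, 0.01% Tween-20, 0.05% BSA; qHTS 6-point titration, ~60 µM downward; luminescence read.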
With `COCCNC(=O)c1ccc2c(c1)N=C(C)c1cc(C)ccc1S2` the Potency was “inactive”. In the case of `CCOC(=O)c1c(C)[nH]c(C2=NNC(=NC(C)COC)SC2)c1C` (stereo not drawn), the Potency is reported as 8.49 µM (active). With `COc1cc(C(=O)N2C(=O)c3cccc(N)c3C2=O)cc(OC)c1OC` the Potency was “inactive”. In the case of `CCOC(=O)c1oc2ccccc2c1NC(=O)c1cccs1`, the Potency is reported as “inactive”. For `COc1ccc(/C=C2\SC(=N)N(c3ccc(F)cc3)C2=O)cc1`, the Potency was “inactive”. `CN(c1ccc(O)cc1)c1nc(-c2cccnc2)cs1` was tested, and the Potency was 4.78 µM (active). In the case of `CCN(C(=O)COC(=O)CCOc1cccc(C)c1)c1c(N)n(Cc2ccccc2)c(=O)[nH]c1=O`, the Potency is reported as “inactive”. `CCOc1ccc(OCC)c(NC(=O)c2cc(C)nc3c2c(C)nn3-c2cccc(Cl)c2C)c1` was tested, and the Potency was “inactive”. In the case of `Cc1cc2nc3c(=O)n(Cc4ccccc4)c(=O)[nH]c3nc2cc1N`, the Potency is reported as “inactive”. In the case of `CC(C)CCNC(=O)c1ccc2c(Cl)c3c(nc2c1)CCC3`, the Potency is reported as 0.675 µM (active). `COc1ccc(/C=N/OCC(=O)N(Cc2ccccc2)c2ccccc2C(=O)O)cc1` was tested, and the Potency was “inactive”. In the case of `Cc1ccc(Nc2nc(Cl)c(C=O)s2)cc1`, the Potency is reported as 12 µM (active). `CCOc1ncccc1C(=O)Nc1ccc(S(=O)(=O)Nc2nc(C)cc(C)n2)cc1` was tested, and the Potency was “inactive”. With `C=Cc1ccc(Cn2c(C(=O)OC)cc3sc(C)cc32)cc1` the Potency was “inactive”. `Cc1ccc(C(=O)N/C(=C/c2ccco2)C(=O)NCCc2c[nH]c3ccccc23)cc1C` was tested, and the Potency was 10.7 µM (active). With `COc1cccc(N(CC(=O)NC2CCCC2)C(=O)Cn2nnc(-c3ccc(C)o3)n2)c1` the Potency was “inactive”. In the case of `CCOC(=O)[C@H]1[C@H]2COc3cc(OC)ccc3[C@@H]2N2C(=O)N(c3ccc(Br)cc3)C(=O)[C@@]12C`, the Potency is reported as “inactive”. In the case of `Cc1ccc(-c2cc(C(=O)N/N=C/C=C/c3ccco3)c3ccccc3n2)cc1C`, the Potency is reported as 1.07 µM (active). For `O=C(Nc1n[nH]c(C(F)(F)F)n1)c1cccs1`, the Potency was “inactive”. In the case of `Cc1cc(Cl)ccc1C(=O)C1CCCN(C(=O)c2nonc2C)C1` (stereo not drawn), the Potency is reported as “inactive”. For `COc1ccc(CCNC(=O)CCc2ccccc2O)cc1OC`, the Potency was “inactive”. For `CCOC(=O)c1c(NC(C)=O)sc2c(O)c(Br)ccc12`, the Potency was “inactive”. For `Cc1ccc(NC(=O)CC2S/C(=N/N=C3\CCCc4ccccc43)NC2=O)cc1` (stereo not drawn), the Potency was “inactive”. In the case of `Cc1ccc(Cl)cc1NC(=O)Cc1ccc(-n2c(C)nc3cccnc32)cc1`, the Potency is reported as “inactive”. In the case of `COc1ccc(NC(=O)CCNC(=O)Cn2cnc3sc4c(c3c2=O)CCCC4)cc1OC`, the Potency is reported as “inactive”. `C[C@@H](NC(=O)c1nc[nH]c1C(=O)N1CCN(C(=O)OC(C)(C)C)CC1)c1ccccc1` was tested, and the Potency was “inactive”. For `Cc1ccc(Nc2nc(C)cc(C)c2C(N)=O)cc1`, the Potency was “inactive”. For `Cc1ccccc1CSCCNC(=O)C1CCN(S(=O)(=O)Cc2ccccc2)CC1`, the Potency was “inactive”.
